EBV LMP1 NFkB – Epstein-Barr LMP1 NF-kappaB reporter inhibition. LMP1-induced NF-kappaB luciferase reporter cells, luminescence. inhibition, % at 12.5 µM. 350,000 compounds, 0.69% hits. AID 504558; in the data active = inhibition above about 41%
Shn3 3UTR inh – reduces Shn3 3'UTR luciferase signal in osteoblasts. inhibition, % at 12.5 µM. Clone20 osteoblast Shn3 3'UTR firefly luciferase, 24 h. 360,000 compounds, 0.52% hits;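 active = mean inhibition of at least 75% with every replicate also reaching 75%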
Peg3 promoter – reduces Peg3 promoter-driven luciferase expression in HeLa; inhibition, % at 20 µM; 360,000 compounds, 1.7% hits; HeLa PEG-Prom luciferase reporter, luminescence, overnight;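 active = inhibition of at least 50% at 20 µM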
TWEAK-Fn14 inh – blocks TWEAK-Fn14 interaction in a reporter cell assay; TWEAK-stimulated Fn14 reporter cells, luciferase luminescence, 8 h; inhibition, % at 10 µM; 360,000 compounds, 2% hits; in the data active = inhibition above about 50%
TROY signal inh – blocks TROY-dependent signaling in reporter cells | Q293 LMP1-TROYcd NF-kB luciferase reporter, 4 h | inhibition, % at 10 µM | 360,000 compounds, 0.98% hits | AID 1347056;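 active = compounds whose plate-normalised and pattern-corrected inhibition of the luciferase reporter signal at the single screening dose is 50% or more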
TRPM1 prom inh – MITF TRPM1 promoter inhibition in SK-MEL-5 cells; SK-MEL-5 TRPM1 promoter luciferase, 24 h; inhibition, % at 12.5 µM; 330,000 compounds, 0.83% hits; AID 488899;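 active = mean inhibition across replicates of 60% or more, whatever share of single replicates reaches that level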
Numbers stand for hits; . = inactive; / = no result shown. A selection: hits, their analogues and other compounds. The true share with any hit is near 4.1%.

SMILES	EBV LMP1 NFkB	Shn3 3UTR inh	Peg3 promoter	TWEAK-Fn14 inh	TROY signal inh	TRPM1 prom inh
CC(C)(C)OC(=O)NCc1ccc(CNC(=O)c2nc[nH]c2C(=O)NCc2ccccc2)cc1	.	.	.	.	.	.
COc1ccc(OC)c(/C=N/NC(=O)c2[nH]ncc2Br)c1	/	.	.	.	.	/
Cc1cc(C)c2c(=O)n3c(nc2c1)C(Cc1ccccc1)NC(=O)c1cc2ccccc2cc1-3 (stereo unspecified)	.	.	.	.	.	/
Nc1cc2c(cc1Br)[nH]c(=O)c1ccccc12	.	.	.	.	.	93.0
CC(C)c1ccc(/C=C/C(=O)NC(=S)NN2CCOCC2)cc1	.	.	.	.	.	.
CC(C)(C)c1ccc(C(=O)N2CCCCCC2=O)cc1	.	/	.	.	.	81
CCCOc1cccc(-c2cc(C(=O)N/N=C/c3ccccn3)c3ccccc3n2)c1	.	.	.	94	.	90
COc1cc(OC)c(/C=N/N2CCN(c3ccccc3OC)CC2)c(OC)c1	.	.	.	.	.	.
CCN1CCN(c2cc(C)c3cc(NC(=O)CCC(=O)Nc4ccc(OC)cc4OC)ccc3n2)CC1	.	.	.	.	.	.
Cc1cc(C(=O)CSc2nnc(-c3ccccc3)n2-c2ccccc2)c(C)n1-c1ncn[nH]1	.	.	.	.	.	.
CCC[C@@H](CN[C@@H](CNC)[C@H](C)CC)NCC1CCC(C(C)(C)C)CC1 (stereo partly specified)	.	.	102	.	.	100
Cc1cc(C(=O)CSc2nnc(-c3cccs3)o2)c(C)n1-c1ccccc1	58	.	.	.	.	.
COc1ccc2nc(C)cc(N/N=C/c3ccc(F)cc3)c2c1	.	.	102.5	.	.	85.5
CCOc1cc(NC(=S)NCCCN2CCOCC2)c(OCC)cc1NC(=O)c1cccc(F)c1	.	.	.	.	.	.
O=c1/c(=C\c2cccc(O)c2)sc2nc(-c3ccccc3)c(-c3ccccc3)n12	.	.	.	.	.	.
C/C(Cc1ccccc1)=N\NC(=O)CNC(=O)Cc1ccccc1	.	.	.	.	.	.
CC(=NNC(=S)N1CC2CCC(CC2)C1)c1ccncn1	.	88	100	.	.	78
CCN(CC)CCCCN1c2ccccc2Sc2ccccc21	.	.	.	.	.	.
CCCCn1c(N)c(-c2nc3ccccc3s2)c2c([N+](=O)[O-])nn(CC)c(=O)c21	.	.	.	.	.	.
CCOC(=O)Cn1nc(C)c(NC(=O)c2ccc(Br)o2)c1C	.	.	.	.	.	.
CC(O)(c1cccc(F)c1)c1nc(-c2cccc(C(F)(F)F)c2)cs1 (stereo unspecified)	/	.	.	.	.	/
O=C1c2cccc3c([N+](=O)[O-])ccc(c23)C(=O)N1c1ccc(Cl)cn1	.	.	105	.	62	.
Cc1ccc(CSC(Nc2ccc(F)cc2)=C(C#N)C#N)cc1	.	.	.	53	.	.
CN(C)CCCN(C(=O)c1ccc(S(=O)(=O)N2CCCC2)cc1)c1nc2ccc(Br)cc2s1	.	.	.	.	.	83
O=C1CC(=O)N(Cc2ccco2)C(=O)N1	.	.	.	.	.	.
SMILES	EBV LMP1 NFkB	Shn3 3UTR inh	Peg3 promoter	TWEAK-Fn14 inh	TROY signal inh	TRPM1 prom inh
O=C(CSc1nnc(NC(=O)c2c(F)cccc2Cl)s1)Nc1ccccc1F	.	.	.	.	.	.
Cc1c2n(c3ccccc13)CCN(C)C2	.	.	.	.	.	.
O=C(c1cc(C(=O)N2CCCC2)cc([N+](=O)[O-])c1)N1CCCC1	.	.	.	.	.	.
CCOc1ccc(N2C(=O)CC(NCCc3ccc(S(N)(=O)=O)cc3)C2=O)cc1 (stereo unspecified)	.	.	.	108	/	.
NC(=S)N/N=C\c1c(OCc2ccccc2Cl)ccc2ccccc12	.	.	.	57	.	.
CCOC(=O)c1c(NC(=O)C(NCCN(C)C)c2ccccc2)sc2c1CCCC2 (stereo unspecified)	.	.	106	.	.	76
O=C(NC1CCCC1)C(c1ccc(F)cc1)N(Cc1ccc(Cl)cc1)C(=O)CCl (stereo unspecified)	.	.	62.0	.	.	.
Cc1cc(C(=O)COC(=O)C2=NNC(=O)CC2)c(C)n1-c1ccccc1	.	.	.	.	57	.
CC1(C)CC(=O)C(C(c2ccc3c(c2)OCO3)C2C(=O)CC(C)(C)CC2=O)C(=O)C1	/	.	.	.	.	/
O=S(=O)(CC(CN1CCCC1)N1CCCC1)c1ccc2ccccc2c1 (stereo unspecified)	.	.	80	.	.	76
CCOC(=O)N1C2CCC(C2)N1C(=O)OCC	.	93	.	.	.	.
COc1ccc(CNc2nc3ccccc3n2CCN2CCCCC2)cc1	.	.	.	.	.	.
CCc1ccc(/C=C2\SC(=S)N(CCCC(=O)N3CCCC3)C2=O)cc1	.	.	.	.	.	/
Cc1c(C(=O)N2CCN(c3ccccn3)CC2)sc2ncnc(N3CCOCC3)c12	.	.	.	.	.	.
C=CC[C@]12CC=CC(=O)[C@@]1(O)O[C@H](c1ccc(OC)c(OC)c1)[C@H]2C	.	.	.	65.5	.	62.3
COc1cccc(OC)c1C(=O)Nc1ccc(CN2CCOCC2)cc1	.	.	.	.	.	.
CCCn1cnc2cc(NCc3cccc(OC)c3)ccc21	.	.	.	73	66	.
CCc1ccc(-c2nc(CS(=O)CC(=O)NCc3ccccc3)c(C)o2)cc1 (stereo unspecified)	.	.	53	57	.	.
CC(=O)N(C(C)=O)c1ncc2c([nH]c3ccccc32)c1C#N	.	.	.	55	54	.
Cc1nc2ccccc2n1CC(O)COc1ccccc1Cl (stereo unspecified)	.	.	.	54	.	.
CCCCOc1ccc(Br)cc1CSC(=N)N	.	92	105	.	.	.
COC(=O)c1nn(-c2ccc(-c3ccccc3)cc2)cc1O	.	.	.	81	.	73
Cc1nc(Nc2ccc(Cl)c(Cl)c2)sc1C(=O)Nc1ccccc1	.	.	.	84	.	.
O=C(Nc1nc(-c2ccccc2)c(C(=O)c2ccccc2)s1)c1ccc(S(=O)(=O)N2CCCC2)cc1	.	.	.	72	.	.
O=C(NCc1cc(C(F)(F)F)ccc1Cl)c1cccc2c1C(=O)c1ccc(N3CCCCC3)cc1S2(=O)=O	.	.	.	.	.	.
Cc1cc(NC(=O)c2cccc(S(=O)(=O)N(C)C)c2)n(-c2ccccn2)n1	.	.	.	.	.	.
CN(C)CCNC(=O)/C(=C/c1ccc(-c2cccc([N+](=O)[O-])c2)o1)NC(=O)c1ccccc1	.	.	.	.	.	.
Cc1ccc2nc(NC(=O)CCCC(=O)O)sc2c1	.	.	.	86	66	79
COc1cc(/C=C2/SC(=S)NC2=O)ccc1OS(=O)(=O)c1ccc(C)cc1	.	.	.	.	59	.

Screening results from PubChem.
